The list shows a part of the results. The hit rate among all sequences tested is not known here.
B1: HC144 (peptide)
chain: CAEVVTLTWVAGNASASA
B2: HC1415 (peptide)
chain: CACSLTPPHSAGNASASA
B3: FS-100 (peptide)
chain: CATRSVRKRSAGNASASA
B4: HC1335 (peptide)
chain: CATRSFGSSSAGNASASA
B5: FS-572 (peptide)
chain: CATSSSRKRSAGNASASA
B6: HC1508 (peptide)
chain: CAGYRRCRASAGNASASA
B7: HC1311 (peptide)
chain: CAWKKPDYEPAGNASASA
B8: FS-674 (peptide)
chain: CAKKMRVWRDAGNASASA
B9: HC163 (peptide)
chain: CAPKPQKKNKAGNASASA
B10: FS-2867 (peptide)
chain: CAKKKRMAMAAGNASASA
B11: HC164 (peptide)
chain: CAPQKKNKRNAGNASASA
B12: HC165 (peptide)
chain: CAKKNKRNTNAGNASASA
B13: FS-902 (peptide)
chain: CAYRHRKKRNAGNASASA
B14: HC1322 (peptide)
chain: CAPVPPPRKKAGNASASA
B15: HC166 (peptide)
chain: CANKRNTNRRAGNASASA
B16: HC1449 (peptide)
chain: CAARLIVFPDAGNASASA
B17: FS-263 (peptide)
chain: CAKTTRKKRNAGNASASA
B18: HC2012 (peptide)
chain: CAVECCSMSYAGNASASA
B19: HC352 (peptide)
chain: CAAETHVTGGAGNASASA
B20: HC1250 (peptide)
chain: CASHITAEAAAGNASASA
B21: HC1435 (peptide)
chain: CADNVTPIDTAGNASASA
B22: HC515 (peptide)
chain: CAIASWAIKWAGNASASA
B23: HC505 (peptide)
chain: CALIHLHQNIAGNASASA
B24: HC2015 (peptide)
chain: CAVHCCSMSYAGNASASA
B25: HC1161 (peptide)
chain: CAPQLPGIPFAGNASASA
B26: HC1861 (peptide)
chain: CATNPCSGSWAGNASASA
B27: HC2172 (peptide)
chain: CAEEVTSTWVAGNASASA
B28: FS-42 (peptide)
chain: CAKKMRNKRNAGNASASA
B29: FS-1352 (peptide)
chain: CAKTLRTKRNAGNASASA
B30: HC2548 (peptide)
chain: CASTPCSAWLAGNASASA
B31: HC2431 (peptide)
chain: CADREVPCHRAGNASASA
B32: HC54 (peptide)
chain: CATTPCSGSWAGNASASA
B33: HC444 (peptide)
chain: CAPPCVIGGAAGNASASA
B34: FS-2235 (peptide)
chain: CARRRRYEGHAGNASASA
B35: FS-3232 (peptide)
chain: CARRRRYAVAAGNASASA
B36: FS-2182 (peptide)
chain: CARRRRYKKKAGNASASA
B37: FS-1787 (peptide)
chain: CARRRRLYWGAGNASASA
B38: FS-1786 (peptide)
chain: CARRRRLRTAAGNASASA
B39: FS-2801 (peptide)
chain: CARRRRYALSAGNASASA
B40: HC1587 (peptide)
chain: CALIARDQLEAGNASASA
B41: HC595 (peptide)
chain: CAGRDAVILLAGNASASA
B42: FS-1205 (peptide)
chain: CAGRSRSRRAAGNASASA
B43: FS-438 (peptide)
chain: CAGTQRLTRAAGNASASA
B44: FS-1591 (peptide)
chain: CAGRSRASRGAGNASASA
B45: FS-241 (peptide)
chain: CAGHSRSRRAAGNASASA
B46: FS-594 (peptide)
chain: CAGRSRRPRLAGNASASA
B47: FS-15 (peptide)
chain: CACRARGMRAAGNASASA
B48: FS-658 (peptide)
chain: CAGRQRKPRPAGNASASA

Target: furin, P09958
Sequence (P09958 whole entry): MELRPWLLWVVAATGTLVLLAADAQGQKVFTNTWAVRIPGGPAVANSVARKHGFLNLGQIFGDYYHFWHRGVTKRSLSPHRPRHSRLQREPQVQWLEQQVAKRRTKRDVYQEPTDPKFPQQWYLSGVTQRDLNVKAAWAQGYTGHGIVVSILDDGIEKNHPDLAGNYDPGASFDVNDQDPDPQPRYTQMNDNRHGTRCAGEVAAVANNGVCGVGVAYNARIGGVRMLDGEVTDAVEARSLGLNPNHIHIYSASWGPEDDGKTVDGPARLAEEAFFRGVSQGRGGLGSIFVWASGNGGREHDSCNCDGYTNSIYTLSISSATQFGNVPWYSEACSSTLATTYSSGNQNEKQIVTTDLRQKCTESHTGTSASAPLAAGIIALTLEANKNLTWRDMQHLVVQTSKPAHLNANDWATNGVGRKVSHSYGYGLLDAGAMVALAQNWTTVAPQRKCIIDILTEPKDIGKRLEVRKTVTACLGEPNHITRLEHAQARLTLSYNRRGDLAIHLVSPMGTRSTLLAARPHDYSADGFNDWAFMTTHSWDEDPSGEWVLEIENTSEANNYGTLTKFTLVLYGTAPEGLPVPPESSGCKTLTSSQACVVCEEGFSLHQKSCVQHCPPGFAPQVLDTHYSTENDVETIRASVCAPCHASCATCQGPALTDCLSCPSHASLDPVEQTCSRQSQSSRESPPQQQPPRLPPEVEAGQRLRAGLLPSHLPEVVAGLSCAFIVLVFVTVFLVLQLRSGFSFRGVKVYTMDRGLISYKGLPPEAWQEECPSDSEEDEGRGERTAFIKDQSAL
Assay: furin cleavage Z-score vs untreated control; higher = more cleavage, active = 3.5 or more, inactive = 1 or less, 8 variable residues between constant flanks
Method in brief: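 Cleavage by purified furin was measured on 8-mer peptides fused to a cDNA oligonucleotide and held on magnetic beads by their N-terminus. Reactions (0.01 ml, 1:10 enzyme:substrate) ran 7.5, 15 or 30 min in 50 mM HEPES pH 7.5 with CaCl2 and NaCl. Released DNA was adapter-tagged by PCR and sequenced, with read counts giving abundance. Log counts versus furin-free reactions were lowess-adjusted and scaled by median absolute deviation to give the cleavage Z-score.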

Sequence	furin cleavage Z-score (7.5 min)	furin cleavage Z-score (15 min)	furin cleavage Z-score (30 min)
B1	0.108 (inactive)	1.05	-0.447 (inactive)
B2	-1.29 (inactive)	-4.97 (inactive)	-1.14 (inactive)
B3	10 (active)	8.16 (active)	6.31 (active)
B4	0.518 (inactive)	-0.799 (inactive)	-0.228 (inactive)
B5	1.17	0.258 (inactive)	1.99
B6	0.58 (inactive)	-0.0246 (inactive)	0.472 (inactive)
B7	-0.0824 (inactive)	-0.0771 (inactive)	0.0457 (inactive)
B8	4.34 (active)	5.37 (active)	5.78 (active)
B9	-1.39 (inactive)	-0.337 (inactive)	-0.509 (inactive)
B10	-0.103 (inactive)	0.494 (inactive)	1.89
B11	5.11 (active)	6.33 (active)	5.55 (active)
B12	4.17 (active)	6.77 (active)	5.31 (active)
B13	2.85	1.03	-0.551 (inactive)
B14	0.00444 (inactive)	1.55	0.99 (inactive)
B15	0.476 (inactive)	1.53	-0.249 (inactive)
B16	-1.5 (inactive)	-0.858 (inactive)	-0.313 (inactive)
B17	7.57 (active)	8.3 (active)	5.21 (active)
B18	0.483 (inactive)	1.15	0.164 (inactive)
B19	-0.704 (inactive)	-0.0263 (inactive)	-0.814 (inactive)
B20	-0.151 (inactive)	-1.71 (inactive)	-1.91 (inactive)
B21	-0.0484 (inactive)	-0.00567 (inactive)	-0.908 (inactive)
B22	-0.183 (inactive)	0.294 (inactive)	-1.7 (inactive)
B23	0.141 (inactive)	-1.53 (inactive)	0.884 (inactive)
B24	0.313 (inactive)	-1.84 (inactive)	0.688 (inactive)

Sequence	furin cleavage Z-score (7.5 min)	furin cleavage Z-score (15 min)	furin cleavage Z-score (30 min)
B25	-0.711 (inactive)	-1.22 (inactive)	0.14 (inactive)
B26	-0.962 (inactive)	-0.755 (inactive)	-0.828 (inactive)
B27	-0.33 (inactive)	0.0818 (inactive)	0.598 (inactive)
B28	10.5 (active)	10.9 (active)	9.3 (active)
B29	9.31 (active)	8.38 (active)	6.89 (active)
B30	-0.0997 (inactive)	-0.849 (inactive)	-0.533 (inactive)
B31	0.898 (inactive)	1.78	1.29
B32	-0.34 (inactive)	-3.09 (inactive)	-0.396 (inactive)
B33	-0.324 (inactive)	-0.267 (inactive)	0.0653 (inactive)
B34	0.411 (inactive)	0.839 (inactive)	-0.246 (inactive)
B35	4.58 (active)	6.75 (active)	6.05 (active)
B36	-0.133 (inactive)	-0.187 (inactive)	-0.000733 (inactive)
B37	-0.939 (inactive)	0.513 (inactive)	-1.89 (inactive)
B38	2.03	3.9 (active)	4.2 (active)
B39	5.16 (active)	9.42 (active)	8.62 (active)
B40	1.19	-0.286 (inactive)	0.308 (inactive)
B41	-0.947 (inactive)	-0.587 (inactive)	-0.719 (inactive)
B42	11.2 (active)	9.2 (active)	6.8 (active)
B43	5.42 (active)	7.11 (active)	7.04 (active)
B44	0.169 (inactive)	0.355 (inactive)	0.871 (inactive)
B45	9.52 (active)	9.9 (active)	7.81 (active)
B46	5.82 (active)	7.31 (active)	7.21 (active)
B47	-0.759 (inactive)	-0.9 (inactive)	-0.752 (inactive)
B48	-0.103 (inactive)	-1.02 (inactive)	-0.398 (inactive)

Source: the supplement of paper PMC3545927
